JMJD2E inh: blocks human JMJD2E demethylase activity | hit rate 1.6% among 230,000 | JMJD2E catalytic domain, FDH-coupled NADH fluorescence (FDH is formaldehyde dehydrogenase) | Potency, µM (highest dose often 57.1 µM), for inactives: top-dose activity change, negative = inhibition, actives largely listed as inhibitors | AID 2147; active = well fitted inhibition curve with a large enough effect, not every such curve was filed as active; inconclusive = small, poorly fitted or top-dose-only effect, or another doubt; inactive = no such curve, though single readings can be large or run the other way;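 also: 0% = wells with enzyme and -100% = buffer wells without enzyme; nearly all actives have a fitted effect of over 50% in size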
Target sequence (B2RXH2 1-337 limits assumed): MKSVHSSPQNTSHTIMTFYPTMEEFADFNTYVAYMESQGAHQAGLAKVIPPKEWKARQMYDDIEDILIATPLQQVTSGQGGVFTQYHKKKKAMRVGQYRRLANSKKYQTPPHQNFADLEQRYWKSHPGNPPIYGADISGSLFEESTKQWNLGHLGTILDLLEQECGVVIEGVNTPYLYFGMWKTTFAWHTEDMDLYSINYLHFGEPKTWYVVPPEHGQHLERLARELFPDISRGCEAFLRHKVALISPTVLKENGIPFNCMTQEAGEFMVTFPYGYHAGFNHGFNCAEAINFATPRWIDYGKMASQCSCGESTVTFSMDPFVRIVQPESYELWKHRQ
L3MBTL1 inh: blocks human L3MBTL1; AID 485360; AlphaScreen L3MBTL1–H3K9me1 peptide binding; hit rate 0.66% among 230,000; Q9Y468; Potency, µM (top dose mostly 57.1 µM), for inactives: top-dose activity, negative = inhibition, actives largely listed as inhibitors; also: nearly all actives have a fitted effect of over 60% in size
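L3MBTL1 (50 nM) pre-complexed 30 min with biotinylated H3(1-15)K9me1 peptide (75 nM), then compounds added for 30 min at room temperature; AlphaScreen streptavidin donor/nickel chelate acceptor beads (10 ug/mL final) read after 30 min dark incubation.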
RECQ1 helicase: RECQ1 (human) helicase inhibition; hit rate 0.54% among 240,000; P46063; RECQ1 DNA unwinding, red fluorescence kinetic read; Potency, µM (top dose mostly 57.3 µM), for inactives: at the top dose activity, negative = inhibition, actives largely listed as inhibitors;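 also: plate controls were vehicle for no effect and no enzyme for full effect; nearly all actives have a fitted effect of over 30% in size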
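RECQ1T1 50 nM; forked duplex (20 bp + 30-nt ss tails) 200 nM, ATP 2 mM final; pH 8.0, 2 mM MgCl2, 2.5 ug/ml poly(dI-dC); 15 min compound preincubation; discontinuous kinetic read over 2 h at RT.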
APE1 inh-1: inhibitors of human APE1 endonuclease; P27695; recombinant APE1, TAMRA/BHQ-2 abasic DNA cleavage fluorescence; Potency, µM (top dose mostly 65.8 µM), inactives show top-dose activity change, negative = inhibition, most hits filed as inhibitors; hit rate 0.35% among 350,000; AID 2517;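 also: plate controls were vehicle for no effect and reference inhibitor for full effect; nearly all actives have a fitted effect of over 55% in size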
Target sequence (P27695 whole entry, looked up): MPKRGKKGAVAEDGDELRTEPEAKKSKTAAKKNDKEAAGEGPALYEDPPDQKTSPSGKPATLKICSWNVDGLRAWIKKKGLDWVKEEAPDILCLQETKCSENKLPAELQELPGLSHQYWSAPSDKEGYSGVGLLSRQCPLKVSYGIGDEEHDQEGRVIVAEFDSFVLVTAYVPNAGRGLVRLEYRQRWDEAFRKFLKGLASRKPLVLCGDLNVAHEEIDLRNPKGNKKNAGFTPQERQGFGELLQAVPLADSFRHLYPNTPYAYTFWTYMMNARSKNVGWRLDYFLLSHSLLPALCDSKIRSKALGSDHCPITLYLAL
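Quantitative HTS: incision of a TAMRA/BHQ-2 double-stranded substrate bearing a tetrahydrofuran abasic site by 0.75 nM APE1 raises fluorescence. Substrate 50 nM final, added after 15 min compound preincubation at room temperature; progress as third-minus-first kinetic read difference.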
BLM inh: Bloom syndrome helicase (human) inhibition | P54132 | recombinant BLM DNA unwinding, fluorescence dequenching | Potency, µM (top dose mostly 56.1 µM), without a hit: top-dose activity change, negative = inhibition, most hits filed as inhibitors | hit rate 0.2% among 350,000 | AID 2528;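 also: plate controls were vehicle for no effect and no enzyme for full effect; nearly all actives have a fitted effect of over 35% in size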
DNA dye displace: DNA dye displacement counter-screen activity; shares compounds with APE1 inh-1; DNA fluorescent dye displacement counterscreen, fluorescence; Potency, µM (doses to about 28.5 µM), without a hit: top-dose activity change, negative = inhibition, most hits filed as inhibitors; hit rate 7% among 480; AID 2564;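 also: loss of thiazole orange fluorescence as the dye is displaced from duplex DNA; 0% = ThO with dsDNA and no compound and -100% = ThO without dsDNA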
Endo IV inh: counter-screen for APE1 inhibitors: inhibitors of E. coli endonuclease IV; E. coli Endo IV, fluorogenic AP-site DNA cleavage; shares compounds with APE1 inh-1; Potency, µM (doses to about 27.1 µM), without a hit: at the highest dose activity change, negative = inhibition, actives largely listed as inhibitors; hit rate 4% among 560;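 also: plate controls were uninhibited enzyme wells for no effect and no enzyme buffer wells for full effect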
APE1 inh-2: confirmation of inhibitors of human APE1 endonuclease; hit rate 44% among 750; shares compounds with APE1 inh-1; Potency, µM (titrated, usually from 57.1 µM), without a hit: at the highest dose activity change, negative = inhibition, actives largely listed as inhibitors; purified APE1, fluorogenic abasic-site DNA cleavage; also: nearly all actives have a fitted effect of over 30% in size
APE1 FP: displaces DNA from human APE1 in FP assay. shares compounds with APE1 inh-1. APE1 binding to TAMRA-labelled double-stranded DNA, fluorescence polarization displacement. Potency, µM (doses to about 28.5 µM), inactives show at the highest dose activity, negative = inhibition, usual class: inhibitors. hit rate 7% among 480
Numbers without * were called inactive; i = inactive; ? = inconclusive; · = no result given; ! = not active in a repeat; [ ] = remark or other dose. Many of the other results were omitted from the sample, so hits are more common in it than they were. Unless noted, calls follow the shape of the dose curve; as a rule, active = well fitted curve in the direction sought with a large enough effect; inconclusive = small, poorly fitted or top-dose-only effect, or another doubt; inactive = no such curve, though single readings can be large; an effect the other way counts as inactive or inconclusive. Unless noted, % is scaled to controls: 0 for no effect and ±100 for the full control effect; potency is read from the fitted curve at half-maximal effect.

SMILES | JMJD2E inh | L3MBTL1 inh | RECQ1 helicase | APE1 inh-1 | BLM inh | DNA dye displace | Endo IV inh | APE1 inh-2 | APE1 FP
CCn1c(SCC(=O)NCc2ccco2)nnc1-c1cccs1 | ? | 0%[11.4 µM] | -5% | 35µM* | -20% | ? | -2% | ? | -14%
CC(=O)N[C@H]1C(O[C@@H]2O[C@H](C[C@@H](O)[C@H]3O[C@@H](N4CCC(=O)NC4=O)[C@H](O)[C@@H]3O)[C@H](O)[C@H](O)[C@H]2NC(=O)/C=C/CCCCCCCCCCC(C)C)OC(CO)[C@@H](O)[C@@H]1O (some centres undefined) | · | · | -9% | 7.9µM* | -9% | 103%[57.1 µM] | 11%[57.1 µM] | 2.5µM* | -57%[57.1 µM]
Nc1cc([N+](=O)[O-])ccc1N1C(=O)CCCC1=O | -2% | -13% | i | ? | -16% | · | · | ? | ·
COC(=O)/C(C(C)=O)=C(/C=C/C=C/N(C)C)N(C)C | -5% | · | 11% | -11% | -1% | · | · | · | ·
Cn1nnnc1SCC1=C(C(=O)O)N2C(=O)[C@@H](NC(=O)[C@H](O)c3ccccc3)[C@H]2SC1 | -15% | ? | 8% | ? | 38% | · | · | 40µM* | ·
O=C(Nc1cc(S(=O)(=O)N2CCOCC2)ccc1Cl)c1ccc(=O)[nH]c1 | · | -3% | · | -8% | · | · | · | · | ·
O=c1ccn(CCc2c[nH]c3ccccc23)c2c1CCCC2 | -17% | ? | -2% | 0.079µM* | 8% | -5% | -5% | -7%[24.4 µM] | 4%
C/C=C\C(=O)Nc1cccc(C2=NOC3(C2)C[C@@H](C(N)=O)N(C(=O)CC(c2ccccc2)c2ccccc2)C3)c1 (some centres undefined) | -14% | · | i | ? | -11% | · | · | · | ·
COc1ccc(CCNC(=O)c2ccc3nc(-c4ccco4)c(-c4ccco4)nc3c2)cc1OC | 13µM* | ? | 16µM* | 8.9µM*! | 14µM* | · | · | 16µM* | ·
O=C(OC1Cc2c(O)cc(O)cc2OC1c1cc(O)c(O)c(O)c1-c1c(C2Oc3cc(O)cc(O)c3CC2O)cc(O)c(O)c1O)c1cc(O)c(O)c(O)c1 (centres undefined) | 8.9µM* | · | 2.5µM* | 0.1µM* | 6.3µM* | · | -20%[57.1 µM] | 0.18µM* | ·
CCOC(=O)c1c(C)oc2c1c(CN1CCN(CCO)CC1)c(O)c1ccccc12 | ? | · | -5% | -5% | -3% | · | · | · | ·
CC(=O)Nc1ccc(NC(=O)C2C3C=CC(C3)C2C(=O)O)cc1 (centres undefined) | · | -6% | · | ? | -3% | · | · | · | ·
CO/N=C(\C(=O)N[C@@H]1C(=O)N2C(C(=O)O)=C(COC(C)=O)CS[C@H]12)c1csc(N)n1 | · | · | -6% | 9% | -12% | · | · | · | ·
Cn1c(=O)c(/C=C/c2ccc(F)cc2)nc2ccccc21 | ? | 62% | -8% | 25% | -5% | · | · | · | ·
C=CC1=C(C(=O)O)N2C(=O)[C@@H](NC(=O)/C(=N\OCC(=O)O)c3csc(N)n3)[C@@H]2SC1 | -7%[25.5 µM] | · | -2%[25.9 µM] | · | -3%[21.4 µM] | -4% | 25% | 13µM* | 2%
CC(C)Cn1c(N)c(C(=O)COC(=O)c2cc(-c3ccccc3)nc3ccccc23)c(=O)n(C)c1=O | -11% | -4% | -5% | -2% | -9% | · | · | · | ·
Oc1ccc(/C=N/Nc2ccc3ccccc3c2)c(O)c1 | ? | -17% | -17% | -10% | 0% | · | · | · | ·
CCNc1ccc2noc3c2c1C(=O)c1ccccc1-3 | -7% | ? | 3.5µM* | 3.2µM* | 25µM* | i | 13µM* | 14µM* | 0.79µM*
Nc1ncc(N=Nc2cc(C(=O)O)ccc2Cl)s1 | 25µM* | · | ? | 8.9µM* | -3% | -6% | 96% | ? | ?
COc1ccc(N2Cc3cccc(C(=O)Nc4cc(C)cc(C)c4)c3C2=O)cc1 | · | · | · | · | -16% | · | · | · | ·
Cn1c(SCc2nnc(-c3ccccc3Br)o2)nc2sc3c(c2c1=O)CCC3 | -8% | -7% | i | -1% | -9% | · | · | · | ·
CCN(CC)c1ccc(C(=C2C=CC(=[N+](CC)Cc3cccc(S(=O)(=O)[O-])c3)C=C2)c2ccc(N(CC)Cc3cccc(S(=O)(=O)O)c3)cc2)cc1 | · | · | 4µM* | ? | 25µM* | ? | 28µM* | 22µM* | 25µM*
CSc1nc(SCC(=O)O)c2sc3nc(-c4ccccc4)c4c(c3c2n1)CCC4 | ? | -5% | -19% | ? | -16% | · | · | · | ·
O=C(Oc1ccc2c(c1)OCO2)c1cc2c(s1)CCC2 | ? | -91% | ? | ? | 3% | -16% | 2% | 11µM* | ?
CCn1cc(C(=O)NCc2ccco2)c(=O)c2cc(F)c(N3CCN(C(=O)c4ccco4)CC3)cc21 | ? | 26%[11.4 µM] | -26% | ? | -22% | · | · | ? | ·
SMILES | JMJD2E inh | L3MBTL1 inh | RECQ1 helicase | APE1 inh-1 | BLM inh | DNA dye displace | Endo IV inh | APE1 inh-2 | APE1 FP
N#CC1=C2Nc3ccccc3N2C(=O)NC1(c1ccccc1)C(F)(F)F (centres undefined) | ? | · | -3% | 2% | -2% | · | · | · | ·
Cc1ccccc1NC(=S)N(CCN(C)C)C(C)c1ccccn1 (centres undefined) | -15% | · | -7% | 3% | 3% | · | · | · | ·
Cc1ccc(C(=O)OCC(=O)NCCN2C(=O)CSC2=O)cc1 | -9% | -3% | -12% | 1% | -9% | · | · | · | ·
CCN1/C(=C/C=C/c2oc3ccc4ccccc4c3[n+]2CC)Oc2ccc3ccccc3c21 | 14µM* | ? | i | 25µM* | -29% | 142% | 3.2µM* | 8.9µM* | i
Cc1ccccc1NC(=O)CN1C(=O)S/C(=C\c2cccn2-c2cccc(C(=O)O)c2)C1=O | -13% | ? | ? | ? | -13% | · | · | ? | ·
CCOc1cccc(C(=O)Nc2ccc3[nH]ncc3c2)c1 | · | 3% | · | -4% | 0% | · | · | · | ·
Cc1ccc(NC(=O)C2C3CCCCC32)cc1[N+](=O)[O-] (centres undefined) | · | -5% | · | -2% | -8% | · | · | · | ·

Screening results (PubChem)
